The text below walks through data of PubChem BioAssay.

Each structure is given as a SMILES string.

This test deals with Wnt5a (protein binding on small-molecule microarray). Description: Wnt5a binders on small-molecule microarray, primary screen, biophysical, 635/667 nm fluorescence (AID 1142).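 Also: fluorescence read at 667 nm with signal to noise per printed feature.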 The note with it: 635 nm fluorescence, higher = more signal.
For `O=C1OCC=C[C@H]2OC34C=CCN(c5ccc(Cl)cc5)C(=O)[C@H]3N(CCCCCO)C(=O)[C@@H]4[C@@H]12` (stereo partly specified), the composite z-score is -0.391. As for `CC(C)(C)OC(=O)CC[C@]1(C(=O)NCCN2CCOCC2)N=C(c2ccc(OCCCO)cc2)O[C@H]1c1ccccc1N=[N+]=[N-]`, the figure is 0.191; as for `COC(=O)C1(Cc2ccccc2)C=C2C(=C(c3ccccc3)C(=O)C2C)CN1` (stereo unspecified), 2; as for `COc1cc(CO)cc(I)c1O[C@H]1C=C(C(=O)NCCO)C[C@@H](N(CC2CCCCC2)C(=O)c2ccc(C(F)(F)F)cc2)[C@@H]1O`, -0.0143. As for `COc1ccc([Si](C)(C)[C@H]2[C@H](CCn3cc(CCO)nn3)O[C@@]3(C(=O)N(Cc4ccc(N5C(=O)c6cccc7cccc5c67)cc4)c4ccccc43)[C@@H]2C)cc1`, the figure is 0.426. Under `CC=CC(O)C1C=CC2C(=O)N(C)C(=O)C2N1Nc1ccc([N+](=O)[O-])cc1[N+](=O)[O-]` (stereo unspecified) stands -0.449. As to `COCCCNC(=O)[C@]1(Cc2ccccc2N=[N+]=[N-])N=C(c2ccc(OCCCO)cc2)O[C@@H]1c1ccccc1N=[N+]=[N-]`, the composite z-score amounted to 0.497. Under `[N-]=[N+]=NCc1ccccc1C[C@@]1(C(N)=O)N=C(c2ccc(OCCCO)cc2)O[C@@H]1c1ccccc1CN=[N+]=[N-]` stands 0.592; under `O=C1NC(=O)C2C1C=CC(C(O)c1ccc3c(c1)OCO3)N2Nc1ccccn1` (stereo unspecified), 0.141. Molecule `O=C1C[C@]2(c3ccc([N+](=O)[O-])cc3)C(=O)N(Cc3ccccc3)c3cc(CO)ccc3[C@H]2N1CC12CC3CC(CC(C3)C1)C2` displayed a composite z-score of -0.186. In the case of `COc1cc2c(cc1OC)CN(C(=O)[C@H]1[C@@H]3C(=O)O[C@@H](c4ccccc4)[C@@H](c4ccccc4)N3[C@@H](c3ccc(OCCO)cc3)[C@]13C(=O)Nc1ccc(C#CCCO)cc13)CC2`, the composite z-score came to 0.455.
